Sampled rows, rich in hits. Any-hit rate of the full collection: about 1.2%.
RGS16-Gao HTS: modulates binding between human RGS16 and Galphao. bead-based flow cytometry RGS16-Galphao binding, fluorescence; actives lie on both sides. binding response (% of control), % at 10 µM. 0.38% of 220,000 active;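 further: Galphao activated by GDP with aluminum fluoride before binding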
Target sequence (O15492 whole entry, looked up): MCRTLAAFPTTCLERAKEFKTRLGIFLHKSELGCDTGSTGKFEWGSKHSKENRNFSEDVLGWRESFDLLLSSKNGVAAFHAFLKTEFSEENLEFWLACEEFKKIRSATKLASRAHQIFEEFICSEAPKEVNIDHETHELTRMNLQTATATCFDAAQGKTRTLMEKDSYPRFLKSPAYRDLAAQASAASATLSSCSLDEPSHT
Target sequence (P09471 whole entry, looked up): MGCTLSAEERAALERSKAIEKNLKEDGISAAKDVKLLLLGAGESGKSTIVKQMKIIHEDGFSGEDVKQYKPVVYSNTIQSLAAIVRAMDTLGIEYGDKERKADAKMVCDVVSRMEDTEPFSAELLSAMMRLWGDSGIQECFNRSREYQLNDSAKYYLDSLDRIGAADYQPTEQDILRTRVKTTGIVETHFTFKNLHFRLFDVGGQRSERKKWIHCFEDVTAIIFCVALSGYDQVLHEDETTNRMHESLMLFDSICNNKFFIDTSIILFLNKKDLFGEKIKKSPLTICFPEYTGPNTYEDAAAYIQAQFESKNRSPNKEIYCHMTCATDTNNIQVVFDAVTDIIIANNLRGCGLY
RGS8-Gao: human RGS8-Galphao interaction regulation; response (percent of control binding), % at 10 µM; multiplexed bead flow cytometry, RGS8-Galphao binding; actives lie on both sides; P09471; 0.34% of 220,000 active; in the data active means response below about 60% or above about 140%; inactive means in between;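 further: Galphao activated as the GDP aluminium fluoride complex binding bead-coupled RGS8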
Target sequence (P09471 whole entry, looked up): as above
GSH fluor: compound fluoresces at 488/530 nm on GSH beads. GSH beads flow cytometry, compound fluorescence 488/530 nm; hits give high values. 0.25% of 190,000 active. fluorescence (KMESF) at 10 µM; in the data active means fluorescence above about 89;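 further: glutathione beads carrying GST-tagged Bcl family fusion proteins plus one bare bead set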
RGS7-Gao: modulates binding of RGS7 to human Galphao; P09471; Multiplexed bead flow cytometry; actives lie on both sides; binding response (% of control), % at 10 µM; 0.35% of 220,000 active; AID 1439; in the data active means binding response below about 49% or above about 150%; inconclusive means no clear call, values can overlap the other calls; inactive means in between;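 further: fluorescent Galphao held in activated GDP-AlF4 state binding bead-coupled RGS7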
RGS4-Gao reg: modulates binding of RGS4 to human Galphao; 0.33% of 220,000 active; Multiplexed bead flow cytometry; actives lie on both sides; binding response (% of control), % at 10 µM; in the data active means binding response below about 49% or above about 150%; inactive means in between;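 further: fluorescent Galphao activated with aluminum fluoride binding bead-coupled RGS4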
Avidin fluor: compound fluoresces at 488/530 nm on avidin beads; 0.38% of 220,000 active; compound fluorescence 488/530 nm, flow cytometry; hits give high values; fluorescence (KMESF) at 10 µM; AID 1775; in the data active means fluorescence above about 47
RGS-Gao: RGS4-Galphao interaction regulator (human); shares compounds with RGS16-Gao HTS; multiplexed bead flow cytometry, RGS–Galpha-o binding; RGS4–Galpha-o binding response, % at 10 µM; 99% of 1,600 active; AID 1504;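 further: fluorescently labeled Galpha-o bound to GDP with aluminium fluoride binding biotinylated RGS beads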
Biotin-avidin: biotin-avidin bead binding disruption counter-screen; streptavidin beads, fluorescein-biotin binding, flow cytometry; 1,700 tested, under 10 active; shares compounds with RGS16-Gao HTS; AID 1783; inhibition, % at 10 µM;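 active means inhibition above 50%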;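 further: median green fluorescence of gated singlet beads compared with DMSO control wells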
RGS8-Gao single: RGS8-Galphao interaction regulation, single point confirmation | bead-based flow cytometry RGS8-Galphao binding, fluorescence; actives lie on both sides | 3% of 1,700 active | binding response (% of control), % at 10 µM | shares compounds with RGS16-Gao HTS | AID 1836; in the data active means binding response below about 72% or above about 130%; inactive means in between;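 further: Galphao activated as GDP AlF4 complex before binding bead RGS8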
RGS7-Gao confirm: RGS7-Galphao interaction regulation, single point confirmation. AID 1837. response (percent of control binding), % at 10 µM. bead-based flow cytometry RGS7-Galphao binding; actives lie on both sides. 7.8% of 1,700 active. shares compounds with RGS16-Gao HTS; in the data active means response below about 75% or above about 130%; inactive means in between;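 further: fluorescent Galphao activated with GDP and aluminum fluoride binding bead-coupled RGS7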
RGS16-Gao single: confirmation of regulators of human RGS16-Galphao interaction; 4% of 1,700 active; shares compounds with RGS16-Gao HTS; bead-based flow cytometry, RGS16-Galphao binding; actives lie on both sides; AID 1838; response (% of control binding), % at 10 µM; in the data active means response below about 74% or above about 130%; inactive means in between;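 further: Galphao activated as the GDP aluminium fluoride complex binding bead-coupled RGS16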
RGS4-Gao single: confirmation of regulators of human RGS4-Galphao interaction; 4% of 1,700 active; RGS4-Galphao binding, multiplexed bead flow cytometry; actives lie on both sides; AID 1840; binding response (% of control), % at 10 µM; shares compounds with RGS16-Gao HTS; in the data active means binding response below about 74% or above about 130%; inactive means in between
RGS19-Gao conf: RGS19-Galphao interaction regulation, single point confirmation. 5% of 1,700 active. shares compounds with RGS16-Gao HTS. bead-based flow cytometry RGS19-Galphao binding; actives lie on both sides. response (percent of control binding), % at 10 µM; in the data active means response below about 50% or above about 160%; inactive means in between
Of the large screens only hits and unclear results are named; the others gave an inactive call (follow-up assays come after a bar, where shown); [ ] = remark or other dose. Unless noted, how the calls were made is not given here.

CN(C)c1ncc(C2=C(Cl)C(=O)C(N3CCCC3)=C(Cl)C2=O)s1	RGS8-Gao 47, RGS7-Gao 41 | RGS-Gao 67 | Biotin-avidin inactive | RGS8-Gao single 41 | RGS7-Gao confirm 22 | RGS16-Gao single 35 | RGS4-Gao single 72 | RGS19-Gao conf -9.7
Cc1nc2c(cc1C#N)C(=O)c1ccccc1-2	RGS16-Gao HTS 18 | RGS-Gao 86 | Biotin-avidin inactive | RGS8-Gao single inactive | RGS7-Gao confirm inactive | RGS16-Gao single inactive | RGS4-Gao single inactive | RGS19-Gao conf inactive
COc1ccc(Nc2nnc(SCC3CCCO3)s2)cc1 (stereo unspecified)	none
O=C(Nc1ccc(Nc2ccncc2)cc1)c1ccc(Nc2ccnc3ccc([N+](=O)[O-])cc23)cc1	RGS8-Gao 59, RGS7-Gao inconclusive, RGS4-Gao reg 24 (no result: GSH fluor) | Biotin-avidin inactive | RGS8-Gao single inactive | RGS7-Gao confirm inactive | RGS16-Gao single inactive | RGS4-Gao single inactive | RGS19-Gao conf inactive
O=Cc1ccc(Oc2cnccn2)cc1	RGS7-Gao inconclusive
CCCOC(=S)NC(=O)c1sc2ccccc2c1Cl	none (no result: RGS16-Gao HTS, RGS8-Gao, RGS7-Gao, RGS4-Gao reg, Avidin fluor) | Biotin-avidin inactive | RGS8-Gao single inactive | RGS7-Gao confirm inactive | RGS16-Gao single inactive | RGS4-Gao single inactive | RGS19-Gao conf inactive
CCOC(=O)C1=C(C)C/C(=N\NC(=O)c2ccccc2O)CC1	RGS7-Gao inconclusive (no result: GSH fluor)
FC(F)C(F)(F)C(F)(F)C(F)(F)c1cc(-c2ccccc2)n[nH]1	none
COc1cc(C(=O)Nc2nnc(C3CC3)s2)ccc1OCc1c(C)noc1C	none
O=S(=O)(c1ccc(F)cc1)N1CCC(N2CCCC2)CC1	RGS7-Gao 162.9[activator], Avidin fluor 88 | RGS-Gao 107.3
FC(F)C(F)(F)c1cc(-c2ccc(Cl)cc2)n[nH]1	RGS7-Gao inconclusive (no result: GSH fluor)
Fc1ccc(-c2cc(C(F)(F)C(F)F)[nH]n2)cc1	RGS7-Gao inconclusive, RGS4-Gao reg 168[activator], Avidin fluor 79 (no result: GSH fluor) | Biotin-avidin inactive | RGS8-Gao single inactive | RGS7-Gao confirm inactive | RGS16-Gao single inactive | RGS4-Gao single inactive | RGS19-Gao conf inactive
Cc1ccc(-n2c3c(c(=O)[nH]c2=O)C(NS(=O)(=O)c2ccc(C)cc2)(C(F)(F)F)C(=O)N3)cc1 (stereo unspecified)	none
CCN(CC)S(=O)(=O)c1ccc(C2=NOC3(C2)N(C)c2ccccc2C3(C)C)cc1 (stereo unspecified)	none
CCc1nnc(NC(=O)CCc2ccc(C)o2)s1	RGS8-Gao 151[activator], RGS7-Gao 158[activator], RGS4-Gao reg 170[activator] | Biotin-avidin inactive | RGS8-Gao single inactive | RGS7-Gao confirm inactive | RGS16-Gao single inactive | RGS4-Gao single inactive | RGS19-Gao conf inactive
Cc1cc(OCC(=O)Nc2ccc(F)c(F)c2)nc(C(C)C)n1	RGS16-Gao HTS -13, RGS8-Gao 34, RGS7-Gao 2.3, RGS4-Gao reg -21 | Biotin-avidin inactive | RGS8-Gao single inactive | RGS7-Gao confirm inactive | RGS16-Gao single inactive | RGS4-Gao single inactive | RGS19-Gao conf inactive
COc1ccc(/C(O)=C2/C(=O)C(=O)N(Cc3ccco3)C2c2cccs2)cc1 (stereo unspecified)	none
CC(C)OC(=O)C1C(=O)CC(C)(O)C(C(=O)OC(C)C)C1c1ccccc1 (stereo unspecified)	RGS16-Gao HTS -3.2, RGS8-Gao 5.7, RGS7-Gao 1.8, RGS4-Gao reg 2.3 | Biotin-avidin inactive | RGS8-Gao single inactive | RGS7-Gao confirm inactive | RGS16-Gao single inactive | RGS4-Gao single inactive | RGS19-Gao conf inactive
CC(C)C1Oc2cc3oc(=O)ccc3cc2C1=O (stereo unspecified)	RGS16-Gao HTS 5.7, RGS8-Gao 57.3 | RGS-Gao 56.1 | Biotin-avidin inactive | RGS8-Gao single inactive | RGS7-Gao confirm inactive | RGS16-Gao single inactive | RGS4-Gao single inactive | RGS19-Gao conf inactive
CN(C)C(=O)CSc1nc2ccccc2c(=O)[nH]1	RGS7-Gao 276.7[activator], Avidin fluor 165 | RGS-Gao 127.0 | Biotin-avidin inactive | RGS8-Gao single inactive | RGS7-Gao confirm inactive | RGS16-Gao single inactive | RGS4-Gao single inactive | RGS19-Gao conf inactive
O=C(Cn1cc2c(n1)CCCCC2)Nc1ccccc1Br	RGS16-Gao HTS 14.0, RGS8-Gao 28.1, RGS7-Gao inconclusive, RGS4-Gao reg 24.7 (no result: GSH fluor) | Biotin-avidin inactive | RGS8-Gao single inactive | RGS7-Gao confirm inactive | RGS16-Gao single inactive | RGS4-Gao single inactive | RGS19-Gao conf inactive
Cc1ccc(NC(CC(=O)c2ccccc2)C(=O)O)cc1Cl (stereo unspecified)	RGS7-Gao inconclusive (no result: GSH fluor)
CN(C)c1ccc(-c2nc3ccccc3c(=O)[nH]2)cc1	RGS7-Gao inconclusive (no result: GSH fluor)
COc1ccc(C(=O)NCCc2nnc(SCC(=O)Nc3ccccc3F)n2C)cc1	RGS7-Gao 166[activator], Avidin fluor 80 | RGS-Gao 111 | Biotin-avidin inactive | RGS8-Gao single inactive | RGS7-Gao confirm inactive | RGS16-Gao single inactive | RGS4-Gao single inactive | RGS19-Gao conf inactive
Cc1ccc(S(=O)(=O)NC2(C(F)(F)F)C(=O)Nc3c2c(=O)[nH]c(=O)n3-c2ccccc2)cc1 (stereo unspecified)	RGS7-Gao 162[activator], Avidin fluor 88 | RGS-Gao 113 | Biotin-avidin inactive | RGS8-Gao single inactive | RGS7-Gao confirm inactive | RGS16-Gao single inactive | RGS4-Gao single inactive | RGS19-Gao conf inactive
COc1ccc(C(=O)CCNc2ccc3c(c2)OCCO3)cc1	none
CCc1nc(C#N)c(N2CCOCC2)o1	none
Cc1cccc(N2CN(Cc3cccnc3)CNC2=S)c1	none
CC1=C(C(=O)N2CCOCC2)C(c2cc(C)ccc2C)NC(=S)N1 (stereo unspecified)	none
CCN1/C(=C/C=C/c2oc3ccc4ccccc4c3[n+]2CC)Oc2ccc3ccccc3c21	RGS16-Gao HTS 369[activator], GSH fluor 205, RGS7-Gao 616[activator], RGS4-Gao reg 539[activator], Avidin fluor 59 | Biotin-avidin inactive | RGS8-Gao single 127[activator] | RGS7-Gao confirm 526[activator] | RGS16-Gao single 264[activator] | RGS4-Gao single 431[activator] | RGS19-Gao conf 458[activator]
Cc1ccc(OCCN2C(=O)c3ccccc3C2=O)cc1	none
COc1ccc2oc(C(=O)OCC(=O)/C(C#N)=C(\C)N)c(C)c2c1	none
